Source: PubChem
NTR1 agonist: agonists of human neurotensin receptor NTR1; P30989; NTR1-U2OS beta-arrestin-GFP spot imaging, agonist mode; activation, % at 20 µM; 330,000 compounds, 0.17% hits;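 active means activation at or above 40% of the spot to cytoplasm intensity ratio, with at least 20 cells analyzed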
Beta2AR agonist: activates human beta-2 adrenergic receptor causing internalization | Am2.2-beta2AR cells, FAP receptor internalization, flow cytometry | P07550 | response, % (test concentration not listed) | 340,000 compounds, 0.43% hits;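 active means response above a set limit, near 3 SD of response in nonfluorescent compounds, cut at about 42% in these data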
Target sequence (P07550 whole entry, looked up): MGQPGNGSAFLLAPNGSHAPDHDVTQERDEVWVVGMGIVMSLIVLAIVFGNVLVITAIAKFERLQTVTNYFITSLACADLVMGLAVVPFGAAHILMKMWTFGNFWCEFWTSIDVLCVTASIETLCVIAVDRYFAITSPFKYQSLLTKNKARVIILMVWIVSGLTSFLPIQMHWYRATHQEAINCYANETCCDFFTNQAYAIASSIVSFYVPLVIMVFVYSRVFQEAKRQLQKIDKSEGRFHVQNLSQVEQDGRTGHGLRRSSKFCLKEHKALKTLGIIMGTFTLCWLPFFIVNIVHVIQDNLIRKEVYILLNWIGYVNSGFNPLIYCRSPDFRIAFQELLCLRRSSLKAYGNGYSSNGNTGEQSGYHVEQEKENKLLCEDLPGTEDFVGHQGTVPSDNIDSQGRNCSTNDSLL
Granule exo inh: lytic granule exocytosis inhibition; TALL-104 LAMP-1 surface exposure, flow cytometry; cells stimulated with thapsigargin and PMA; inhibition, % at 10 µM; 360,000 compounds, 0.66% hits; AID 651702;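 active means inhibition above about 55%, limit read from the data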
ABHD5 PLIN5 PPI: blocks binding of human ABHD5 to perilipin-5; 360,000 compounds, 0.78% hits; Q00G26+Q8WTS1; inhibition, % at 4 µM; Split G. princeps luciferase complementation, luminescence, 4 h; AID 602281;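 active means inhibition above the mean inhibition across every tested compound plus 3 SD, cut at about 22% in these data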
m5-HT2A agonist: agonists of mouse serotonin 5-HT2A receptor (HTR2A); P35363; CHO-K1 mHTR2A beta-arrestin complementation, luminescence; percent of 30 µM serotonin response; activation, % at 7.6 µM; 360,000 compounds, 0.66% hits; AID 624169;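 active means activation above a run cutoff, the mean activation of all tested compounds plus 3 SD, cut at about 14% in these data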
B2AR ag CP1: human beta-2 adrenergic receptor agonism, cherry pick; shares compounds with Beta2AR agonist; 1,100 compounds, 25% hits; Am2.2-beta2AR cells, FAP surface receptor, flow cytometry; active compounds read low; percent response (surface receptor), % at 10 µM;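 active means surface receptor percent response at or below 58%, roughly 3 SD from nonfluorescent compounds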
FAP fluor counter: counter-screen for beta-2AR agonists: fluorescence in Am2.2 cells. shares compounds with Beta2AR agonist. FAP fluorogen flow cytometry, fluorescence counterscreen; active compounds read low. calls only at 10 µM. 1,100 tested, under 10 active. AID 588765;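 active means percent response below a set limit in fluorescence channel 1 and below 50% in channel 8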
Numbers stand for hits; . = inactive; / = no result given; ! = not confirmed by another sample. In the library only some 2.3% were active in any assay of this set; here they are far more common.

SMILES	NTR1 agonist	Beta2AR agonist	Granule exo inh	ABHD5 PLIN5 PPI	m5-HT2A agonist	B2AR ag CP1	FAP fluor counter
O=C(Nc1cccc(Cl)c1)Nc1sccc1-c1nc2ccccc2s1	.	66	.	.	.	.	.
Cn1cc(C(C[N+](=O)[O-])c2ccccc2)c2ccccc21 (stereo not drawn)	.	.	.	.	.	/	/
COc1cccc(-c2nnc3n2N=C(c2cc(OC)ccc2OC)CS3)c1	.	.	.	.	.	/	/
OC(CNCCc1ccccc1)c1ccccc1 (stereo not drawn)	.	.	.	.	.	.	.
N#Cc1ccc2c(=O)n(-c3ccccc3)sc2c1	/	/	.	.	.	/	/
Cc1ccc(C(=O)CCC(=O)Nc2cc(C)ccn2)cc1	.	.	.	.	.	/	/
Cc1ccc(C(=O)Nc2cccc(S(=O)(=O)N3CCOCC3)c2)cc1[N+](=O)[O-]	.	.	.	.	.	/	/
CCc1ccc(NC(=O)CN2CCCN(S(=O)(=O)c3ccc(F)cc3)CC2)cc1	.	.	.	.	.	/	/
COc1ccc([C@H]2/C=C\CN(C(=O)c3ccccc3)[C@@H](C)C(=O)N2Cc2ccc(F)cc2)cc1	.	.	.	.	.	.	.
Cc1cc(C(=O)CCC(=O)N(C)CC(=O)Nc2ccc(OC(F)(F)F)cc2)c(C)s1	.	.	.	.	.	/	/
CCOC(=O)CNC(c1ccccc1)c1cc(Br)ccc1NC(=O)OCC (stereo not drawn)	.	.	.	.	.	/	/
CCOC(=O)Cn1nnnc1CN(Cc1ccc(OC)cc1)Cc1cc2cc(CC)ccc2[nH]c1=O	.	86	.	.	.	.	.
CCNC(=O)C(=O)NCc1ccncc1	.	.	.	.	.	/	/
Cc1ccc(C(=O)c2ccccc2C(=O)OCC(=O)N2C(C)CCCC2C)cc1 (stereo not drawn)	.	.	.	.	.	.	.
CC(C)(C)C(=O)Cn1c(=N)n(Cc2ccccc2)c2ccccc21	.	.	.	.	.	/	/
Cc1ccc(Nc2c(-c3ccccn3)nc3cc(C)ccn23)cc1	.	76	.	.	.	.	.
CCS(=O)(=O)c1ncc(Cl)c(C(=O)Nc2ccc(S(=O)(=O)N3CCCC(C)C3)cc2)n1 (stereo not drawn)	.	47	.	.	.	.	.
COc1ccc(NC(=O)c2cncc(Br)c2)cc1S(N)(=O)=O	.	.	.	.	.	/	/
Cc1ccccc1OCc1n(CC(=O)OC2CC(C)CCC2C(C)C)c2ccccc2[n+]1C (stereo not drawn)	.	108!	90	.	.	.	.
CCCCCCCCCCOC(=O)c1csc2nnsc12	.	.	.	.	.	/	/
CC(NC(=O)C12CC3CC(C)(CC(C)(C3)C1)C2)c1ccncc1 (stereo not drawn)	.	.	.	.	.	/	/
COc1ccccc1OCCCC(=O)Nc1nccs1	.	76	.	.	.	.	.
NNC(=O)c1cc2c(N3CCC(Cc4ccccc4)CC3)ncnc2s1	.	.	.	.	.	/	/
CCCCCCCCCCOC(=O)Cn1c(COc2cccc(C)c2)[n+](C)c2ccccc21	.	.	74	.	.	.	.
CC(C)C(=O)N1CCCC1(C)C(=O)Nc1ccc(F)cc1 (stereo not drawn)	/	/	.	.	.	/	/
SMILES	NTR1 agonist	Beta2AR agonist	Granule exo inh	ABHD5 PLIN5 PPI	m5-HT2A agonist	B2AR ag CP1	FAP fluor counter
Cc1ccccc1OCc1nc(-c2ccc(NC(=O)c3ccc4c(c3)OCO4)cc2)no1	.	.	.	.	.	.	.
O=C(CNC(=O)N1CC(=O)Nc2ccccc21)Nc1ccccc1	.	.	.	.	.	/	/
Cc1ccc(Cn2c(=N)n(CC(=O)c3ccccc3)c3ccccc32)cc1	.	58	.	.	.	.	.
N#CC(c1ccccc1)N(CCCCl)C(=O)c1ccccc1 (stereo not drawn)	.	.	.	.	.	/	/
CC(C)CN(CC(C)C)S(=O)(=O)c1cc([N+](=O)[O-])ccc1N1CCCCCC1	.	52	.	.	.	.	.
CCOC(=O)CSCC(=O)N1CCC(Cc2ccccc2)CC1	.	66	.	.	.	.	.
COc1ccc(OC(=O)N(C)C[C@@H]2OCc3cn(nn3)CCCC(=O)N([C@@H](C)CO)C[C@H]2C)cc1	/	/	.	.	.	/	/
COc1ccc(NC(=O)C(c2ccccc2F)n2c(=O)c(-c3ccco3)nc3ccccc32)cc1 (stereo not drawn)	/	/	.	.	.	/	/
NC(=O)CC(NC(=O)Cc1ccc(Br)cc1)c1ccc(N2CCN(c3ccccn3)CC2)c([N+](=O)[O-])c1 (stereo not drawn)	.	63	.	.	.	.	.
Cc1ccccc1-n1nc2c(c1NC(=O)c1ccc3c(c1)OCO3)CS(=O)(=O)C2	.	.	.	.	.	/	/
COC(=O)c1ccc(CN2CCC(Oc3ccc(C(=O)N4CCCCC4)cc3)CC2)cc1	.	.	.	.	.	.	.
Cc1ccc(C(=O)Nc2ccc3ncccc3c2)cc1	.	.	.	.	.	/	/
O=C(CN1C(=O)NC2(CCOc3ccccc32)C1=O)NCCc1ccccc1 (stereo not drawn)	.	.	.	.	.	/	/
O=C1CCc2cc(S(=O)(=O)Nc3ccc(F)cc3)cc3c2N1CC3	.	.	.	.	.	/	/
CC(=O)Nc1cc(-c2ccccc2Cl)cn2c(-c3ccc(S(C)(=O)=O)cc3)cnc12	/	/	.	.	.	/	/
COC(=O)[C@]12CCCCC=C1N(Cc1cccc3ccccc13)C(=O)[C@H](CC(=O)N1CCC(c3ccccc3)CC1)C2	/	/	.	.	.	/	/
COc1ccc(NC(=O)C(C2CC2)n2c(=O)c(-c3ccco3)nc3ccccc32)cc1 (stereo not drawn)	/	/	.	.	.	/	/
OCCN(Cc1ccccn1)Cc1ccccn1	/	/	.	.	.	/	/
Cc1oc(CC(C)C)cc1C(=O)Nc1cccc2ccccc12	.	42.7	.	.	.	.	.
O=C(NCC1CCN(C(=O)c2c(F)c(F)c(F)c(F)c2F)CC1)c1c(F)c(F)c(F)c(F)c1F	.	.	.	.	.	/	/
O=C(NC(=S)Nc1cccc(Cl)c1N1CCCCC1)c1ccco1	.	.	.	.	.	/	/
COc1ccc(NC(=O)c2sc3nc(N4CCOCC4)c4c(c3c2N)CCCC4)cc1	/	/	.	.	.	/	/
CCC(c1nnnn1-c1ccc2c(c1)OCCO2)N1CCN(c2ccc(F)cc2)CC1 (stereo not drawn)	/	/	.	.	.	/	/
Cc1cc(NC(=O)CSc2nnc(C)n2-c2ccccc2C)no1	.	.	.	.	.	/	/
CCN(C(=O)c1ccc(NC(C)=O)cc1)c1ccccc1C	.	.	.	.	.	/	/
CCOC(=O)c1cnc(-n2nc(C)cc2C)nc1NC	.	.	.	.	.	.	.
